This passage reports Potency and activation results from PubChem BioAssay (Tox21).

Inconclusive results are not listed. A call without a number means that no potency is given here. A number with no mark means an inactive call. The source made the active and inactive calls. Calls come from the whole dose curve.
Potency is the fitted concentration of half-maximal effect.

Sequence of Progesterone receptor (Homo sapiens) (P06401 whole entry, looked up): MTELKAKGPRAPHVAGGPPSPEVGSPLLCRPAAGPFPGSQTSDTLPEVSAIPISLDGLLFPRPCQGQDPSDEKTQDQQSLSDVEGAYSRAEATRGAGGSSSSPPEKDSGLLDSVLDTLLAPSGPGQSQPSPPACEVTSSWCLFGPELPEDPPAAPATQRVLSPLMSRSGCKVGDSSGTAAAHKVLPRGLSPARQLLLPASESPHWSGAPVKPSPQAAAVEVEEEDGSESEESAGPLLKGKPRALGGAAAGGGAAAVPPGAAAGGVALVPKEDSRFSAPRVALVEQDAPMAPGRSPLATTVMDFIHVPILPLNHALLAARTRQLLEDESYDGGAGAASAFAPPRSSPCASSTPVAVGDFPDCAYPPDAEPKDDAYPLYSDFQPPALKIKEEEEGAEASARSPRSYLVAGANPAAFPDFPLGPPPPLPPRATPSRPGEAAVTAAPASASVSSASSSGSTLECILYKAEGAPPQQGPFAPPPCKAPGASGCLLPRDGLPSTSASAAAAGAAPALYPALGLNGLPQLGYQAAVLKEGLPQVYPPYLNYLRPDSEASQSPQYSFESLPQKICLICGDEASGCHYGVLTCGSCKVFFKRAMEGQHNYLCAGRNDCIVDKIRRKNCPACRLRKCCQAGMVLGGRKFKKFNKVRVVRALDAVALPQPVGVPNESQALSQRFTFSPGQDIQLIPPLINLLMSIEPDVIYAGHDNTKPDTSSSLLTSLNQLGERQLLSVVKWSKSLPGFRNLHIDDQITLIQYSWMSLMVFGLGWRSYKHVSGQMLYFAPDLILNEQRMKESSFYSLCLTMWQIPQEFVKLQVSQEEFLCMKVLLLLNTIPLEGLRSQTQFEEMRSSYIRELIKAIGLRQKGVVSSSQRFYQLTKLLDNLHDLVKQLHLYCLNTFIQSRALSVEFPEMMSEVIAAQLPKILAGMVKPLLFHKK

The test addresses Progesterone receptor (Homo sapiens) (UniProt P06401). Nature of the test: qHTS assay to identify small molecule agonists of the progesterone receptor (PR) signaling pathway (AID 1346784). Note: nearly all actives have a fitted effect of over 30% in size. The conditions noted are these: PR-UAS-bla HEK293T, beta-lactamase FRET ratio, 16 h; series mostly up to 92.4 µM. The text has this: U.S. Tox21 Program National Center for Advancing Translational Sciences [NCATS] NIH Chemical Genomics Center [NCGC] U.S. Environmental Protection Agency [EPA] National Institutes of Environmental Health Sciences [NIEHS] National Toxicology Program [NTP] U.S. Food and Drug Administration [FDA] […] Endocrine disrupting chemicals (EDCs) and their interactions with steroid hormone receptors like PR causes disruption of normal endocrine function. To identify the compounds that activate PR signaling, a PR-UAS-bla GripTite cell line i.e. PR-UAS-bla HEK 293T (Invitrogen, Carlsbad, CA, USA) containing a beta-lactamase reporter gene under the control of an Upstream Activator Sequence (UAS) was used to screen Tox21 10K compound library.
Tox21 Assay Protocol Summary: PR-UAS-bla HEK 293T cells were dispensed at 3,000 cells/5 uL of assay medium containing 2% charcoal stripped FBS per well into black wall/clear-bottom 1536-well plates using a Multidrop Combi (ThermoFisher Scientific, Waltham, MA) dispenser. After the assay plates were incubated at a 37C and 5% CO2 for 6hr, 23 nL of compounds dissolved in DMSO, positive controls or DMSO only was transferred to the assay plate by a Pintool station (Kalypsys, San Diego, CA). The plates were incubated at 37C and 5% CO2 for 16hr. Then 1 uL of LiveBLAzer B/G FRET substrate was added using a BioRAPTR FRD (Flying Reagent Dispenser, Aurora Discovery, San Diego, CA). After the plates were incubated at room temperature for 2 hours, fluorescence intensity was measured by an Envision plate reader (PerkinElmer, Shelton, CT).
A general note: In qHTS, concentration-response curves come from the screen itself.
Regarding `COc1cc2nc(N(C)CCCNC(=O)C3CCCO3)nc(N)c2cc1OC` (stereo not given), the Potency result was “inactive”. Same read-out and setting: under `O=C(Nc1ccccc1)c1ccccc1O` stands “inactive”. Take `CNCCCN1c2ccccc2CCc2ccccc21`: the Potency entry is “inactive”. `C=CC(=O)OCCOc1ccccc1`: the Potency result was “inactive”.

Take `CCCCC(=O)OCC(=O)[C@H]1[C@H](C)C[C@H]2[C@@H]3C[C@H](F)C4=CC(=O)C=C[C@]4(C)[C@@]3(F)[C@@H](O)C[C@@]21C`: the Potency is 13.3 nM (active). Turning to `CC/C=C\CCOC(=O)CC`, the Potency entry was “inactive”. Still for that read-out and setting: under `CC(C)(C)Cl` stands “inactive”.

As for `CCCCCCOC(=O)NC(=N)c1ccc(NCc2nc3cc(C(=O)N(CCC(=O)OCC)c4ccccn4)ccc3n2C)cc1`, the Potency entry was “inactive”. For `Brc1c2ccccc2c(Br)c2ccccc12`, the activation is 5.54% [at 8.39 µM]. In the case of `COc1ccc(C)cc1[N+](=O)[O-]`, the Potency entry is “inactive”. On the same count and under the same terms, the value for `Cc1c(N)cccc1[N+](=O)[O-]` was “inactive”. In the case of `CC1(c2ccccc2)OC(C(=O)O)=CC1=O` (stereo not given), the Potency result was “inactive”. Same read-out and setting: under `C=C1[C@H]2CC[C@@H]3[C@H]2C(C)(C)CCC[C@]13C` stands “inactive”; under `Cc1oc(-c2ccccc2)nc1CCOc1cccc2c1ccn2CCC(=O)O`, “inactive”. On to `O=C(O)C1(C(=O)O)CCC1.[NH2-].[NH2-].[Pt+2]`, for which the Potency result is “inactive”. On the same count and under the same terms, the value for `Nc1cc(C(=O)O)c(O)c(S(=O)(=O)O)c1` was “inactive”. Take `C=C(C)C(=O)OCCO`: the Potency result was “inactive”. As for `Cc1ccccc1S(=O)(=O)O`, the Potency result was “inactive”.

With `COc1ccc(-c2nc3ccc(C4=NNC(=O)CC4C)cc3[nH]2)cc1` (stereo not given), the Potency entry was “inactive”.

Turning to `CCCCc1nc2cccnc2n1Cc1ccc(-c2ccccc2-c2nnn[nH]2)cc1`, the Potency entry is “inactive”. Same read-out and setting: under `CC1CCC(=O)C1=O` (stereo not given) stands “inactive”; under `C[C@@H]1C[C@H]2O[C@@]3(O[C@@H]2C(C)(C)O)[C@H](O)[C@@]2(C)[C@@H]4CC[C@H]5C(C)(C)[C@@H](O[C@@H]6OC[C@@H](O)[C@H](O)[C@H]6O)CC[C@@]56C[C@@]46CC[C@]2(C)[C@@H]13`, “inactive”. Take `Cc1[nH]c(C)c(Cl)c(=O)c1Cl`: the activation was 2.04% [at 19 µM]. Regarding `CN1Cc2cc(C(=O)N3CCC(C4CCNCC4)CC3)ccc2NC(CC(=O)O)C1=O` (stereo not given), the Potency result was “inactive”. For `CCCCC1=NC2(CCCC2)C(=O)N1Cc1ccc(-c2ccccc2-c2nn[nH]n2)cc1`, the Potency entry was “inactive”.

Consider `C[C@H]1C[C@H]2[C@@H]3CCC4=CC(=O)C=C[C@]4(C)[C@@]3(Cl)[C@@H](O)C[C@]2(C)[C@@]1(O)C(=O)CO`, for which the Potency was 23.7 nM (active).

Turning to `CCC(CC)Nc1ccc(C)c(C)c1`, the Potency entry was “inactive”. On the same count and under the same terms, the value for `CCCCOC(=O)CCCCCCCC(=O)OCCCC` was “inactive”.

Consider `Nc1cccc([N+](=O)[O-])c1`, for which the Potency entry is “inactive”. For `CCCCc1ncc(/C=C(\Cc2cccs2)C(=O)O)n1Cc1ccc(C(=O)O)cc1`, the Potency entry was “inactive”. Still for that read-out and setting: under `O=C(O)c1ccco1` stands “inactive”; under `Cn1c(=O)cc(Oc2ccc(F)cc2F)c2cnc(NCC(C)(C)O)nc21`, “inactive”; under `CC(C)OC(=O)C(C)N(C(=O)c1ccccc1)c1ccc(F)c(Cl)c1` (stereo not given), “inactive”. On to `O=S(c1cc(Cl)cc(Cl)c1O)c1cc(Cl)cc(Cl)c1O`, for which the Potency entry is “inactive”. Same read-out and setting: the value for `O=C1c2ccccc2S(=O)(=O)N1CCCCN1CCN(c2ncccn2)CC1` was “inactive”; that for `N=c1ccn2c(n1)O[C@H]1[C@H](O)[C@@H](CO)O[C@H]12` was “inactive”. Still for that read-out and setting: under `O=C(OCCCCCCOC(=O)c1ccccc1)c1ccccc1` stands “inactive”.

Take `CC(=O)c1cccc([N+](=O)[O-])c1`: the Potency entry is “inactive”. Same read-out and setting: the value for `Cc1ncc(CO)c(C=O)c1O` was “inactive”; that for `OCc1cc(C(O)CNCCCCCCOCCCCc2ccccc2)ccc1O` (stereo not given) was “inactive”.
